# In PubChem BioAssay AID1159580 (chemical genetic matrix, 2015):
# Hit rate of the full screen: of about 5,500 compounds, about 2,000 (36%) were called active. About 18% were inconclusive and are not listed. The list shows a part of the results. Unmarked numbers belong to inactive results. Rule as the data show it: active = normalized growth mostly below about 0.91 (no sharp cut-off); inconclusive = no clear call, values can overlap the other calls; inactive = mostly above about 0.92.
# Assay: chemical genetic growth profiling, strain panel (AID 1159580);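 also: tested at 20 µM; growth read once vehicle control cultures reached saturation at 30 °C; 1 = growth at the plate median or of vehicle wells; lower values mean less growth of the strain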
# Details: growth OD
smiles,measurement,setting,value
Cc1cc(O)c2c(c1O)C(=O)c1c(O)cc(C)c(O)c1C2=O,normalized growth,"S. cerevisiae deletion strains, locus YJR075W, strain HOC1, active compounds read low",1.01
same,normalized growth,"S. cerevisiae deletion strains, locus YKL009W, strain mrt4, active compounds read low",1.05
same,normalized growth,"S. cerevisiae deletion strains, locus YKL068W, active compounds read low",0.995
same,normalized growth,"S. cerevisiae deletion strains, locus YKL085W, strain MDH1 (second series), active compounds read low",1.01
same,normalized growth,"S. cerevisiae deletion strains, locus YKL085W, strain MDH1, active compounds read low",1.01
same,normalized growth,"S. cerevisiae deletion strains, locus YKL160W, strain elf1, active compounds read low",0.985
same,normalized growth,"S. cerevisiae deletion strains, locus YKL190W, strain CNB1, active compounds read low",0.984
same,normalized growth,"S. cerevisiae deletion strains, locus YKR001C, strain vps1, active compounds read low",0.971
same,normalized growth,"S. cerevisiae deletion strains, locus YKR026C, strain gcn3, active compounds read low",0.979
same,normalized growth,"S. cerevisiae deletion strains, locus YKR091W, strain srl3, active compounds read low",0.968
same,normalized growth,"S. cerevisiae deletion strains, locus YLL001W, strain dnm1, active compounds read low",0.966
same,normalized growth,"S. cerevisiae deletion strains, locus YLL026W, active compounds read low",0.988
same,normalized growth,"S. cerevisiae deletion strains, locus YLL041C, strain sdh2, active compounds read low",0.981
same,normalized growth,"S. cerevisiae deletion strains, locus YLR027C, strain aat2, active compounds read low",0.966
same,normalized growth,"S. cerevisiae deletion strains, locus YLR039C, strain RIC1, active compounds read low",0.635 (active)
same,normalized growth,"S. cerevisiae deletion strains, locus YLR058C, strain SHM2, active compounds read low",0.93
same,normalized growth,"S. cerevisiae deletion strains, locus YLR102C, strain apc9, active compounds read low",0.999
same,normalized growth,"S. cerevisiae deletion strains, locus YLR113W, strain HOG1, active compounds read low",1.03
same,normalized growth,"S. cerevisiae deletion strains, locus YLR221C, strain rsa3, active compounds read low",0.948
same,normalized growth,"S. cerevisiae deletion strains, locus YLR258W, strain gsy2, active compounds read low",0.977
same,normalized growth,"S. cerevisiae deletion strains, locus YLR262C, strain YPT6 (second series), active compounds read low",0.887
same,normalized growth,"S. cerevisiae deletion strains, locus YLR262C, strain YPT6, active compounds read low",0.675
same,normalized growth,"S. cerevisiae deletion strains, locus YLR268W, strain sec22, active compounds read low",0.964
same,normalized growth,"S. cerevisiae deletion strains, locus YLR320W, strain mms22, active compounds read low",0.965
same,normalized growth,"S. cerevisiae deletion strains, locus YLR330W, strain CHS5, active compounds read low",0.956
same,normalized growth,"S. cerevisiae deletion strains, locus YLR342W, strain FKS1 (second series), active compounds read low",0.981
same,normalized growth,"S. cerevisiae deletion strains, locus YLR342W, strain FKS1, active compounds read low",0.98
same,normalized growth,"S. cerevisiae deletion strains, locus YLR357W, strain rsc2, active compounds read low",0.976
same,normalized growth,"S. cerevisiae deletion strains, locus YLR370C, strain arc18, active compounds read low",0.987
same,normalized growth,"S. cerevisiae deletion strains, locus YLR371W, strain rom2, active compounds read low",1
same,normalized growth,"S. cerevisiae deletion strains, locus YLR384C, strain iki3, active compounds read low",0.962
same,normalized growth,"S. cerevisiae deletion strains, locus YLR418C, strain cdc73, active compounds read low",1.02
same,normalized growth,"S. cerevisiae deletion strains, locus YML016C, strain PPZ1, active compounds read low",0.958
same,normalized growth,"S. cerevisiae deletion strains, locus YML032C, strain rad52, active compounds read low",0.974
same,normalized growth,"S. cerevisiae deletion strains, locus YML120C, strain ndi1, active compounds read low",0.912 (active)
same,normalized growth,"S. cerevisiae deletion strains, locus YML124C, strain tub3, active compounds read low",0.997
same,normalized growth,"S. cerevisiae deletion strains, locus YMR058W, strain fet3, active compounds read low",0.923
same,normalized growth,"S. cerevisiae deletion strains, locus YMR078C, strain ctf18, active compounds read low",0.981
same,normalized growth,"S. cerevisiae deletion strains, locus YMR125W, strain sto1, active compounds read low",0.99
same,normalized growth,"S. cerevisiae deletion strains, locus YMR129W, active compounds read low",0.981
same,normalized growth,"S. cerevisiae deletion strains, locus YMR205C, strain PFK2, active compounds read low",0.993
same,normalized growth,"S. cerevisiae deletion strains, locus YMR223W, strain ubp8, active compounds read low",0.989
same,normalized growth,"S. cerevisiae deletion strains, locus YMR231W, strain pep5, active compounds read low",0.959
same,normalized growth,"S. cerevisiae deletion strains, locus YMR263W, strain SAP30, active compounds read low",1.01
same,normalized growth,"S. cerevisiae deletion strains, locus YMR307W, strain GAS1, active compounds read low",0.778
same,normalized growth,"S. cerevisiae deletion strains, locus YNL067W, strain RPL9B, active compounds read low",0.991
same,normalized growth,"S. cerevisiae deletion strains, locus YNL071W, strain lat1, active compounds read low",0.984
same,normalized growth,"S. cerevisiae deletion strains, locus YNL128W, strain TEP1, active compounds read low",0.96
same,normalized growth,"S. cerevisiae deletion strains, locus YNL153C, strain GIM3, active compounds read low",0.965
same,normalized growth,"S. cerevisiae deletion strains, locus YNL183C, strain NPR1, active compounds read low",0.951
same,normalized growth,"S. cerevisiae deletion strains, locus YNL209W, strain ssb2, active compounds read low",0.969
same,normalized growth,"S. cerevisiae deletion strains, locus YNL233W, strain BNI4, active compounds read low",0.982
same,normalized growth,"S. cerevisiae deletion strains, locus YNL248C, strain rpa49, active compounds read low",0.95
same,normalized growth,"S. cerevisiae deletion strains, locus YNL250W, strain rad50, active compounds read low",0.974
same,normalized growth,"S. cerevisiae deletion strains, locus YNL271C, strain bni1, active compounds read low",0.987
same,normalized growth,"S. cerevisiae deletion strains, locus YNL298W, strain CLA4, active compounds read low",0.98
same,normalized growth,"S. cerevisiae deletion strains, locus YNL307C, strain MCK1, active compounds read low",1.01
same,normalized growth,"S. cerevisiae deletion strains, locus YNL322C, strain KRE1 (second series), active compounds read low",0.944
same,normalized growth,"S. cerevisiae deletion strains, locus YNL322C, strain KRE1, active compounds read low",0.984
same,normalized growth,"S. cerevisiae deletion strains, locus YNR049C, strain mso1, active compounds read low",0.965
same,normalized growth,"S. cerevisiae deletion strains, locus YNR052C, strain pop2, active compounds read low",0.98
same,normalized growth,"S. cerevisiae deletion strains, locus YOL006C, strain TOP1, active compounds read low",0.491 (active)
same,normalized growth,"S. cerevisiae deletion strains, locus YOL012C, strain htz1",1.11
same,normalized growth,"S. cerevisiae deletion strains, locus YOL147C, strain pex11, active compounds read low",1
same,normalized growth,"S. cerevisiae deletion strains, locus YOR001W, strain rrp6, active compounds read low",0.962
same,normalized growth,"S. cerevisiae deletion strains, locus YOR061W, strain CKA2, active compounds read low",0.934
same,normalized growth,"S. cerevisiae deletion strains, locus YOR069W, strain VPS5, active compounds read low",0.975
same,normalized growth,"S. cerevisiae deletion strains, locus YOR070C, strain gyp1, active compounds read low",0.972
same,normalized growth,"S. cerevisiae deletion strains, locus YOR080W, strain dia2, active compounds read low",0.974
same,normalized growth,"S. cerevisiae deletion strains, locus YOR083W, strain WHI5, active compounds read low",0.964
same,normalized growth,"S. cerevisiae deletion strains, locus YOR106W, strain vam3, active compounds read low",0.937
same,normalized growth,"S. cerevisiae deletion strains, locus YOR136W, strain idh2, active compounds read low",1.01
same,normalized growth,"S. cerevisiae deletion strains, locus YOR144C, strain elg1, active compounds read low",0.988
same,normalized growth,"S. cerevisiae deletion strains, locus YOR184W, strain ser1, active compounds read low",1.02
same,normalized growth,"S. cerevisiae deletion strains, locus YOR231W, strain MKK1, active compounds read low",0.996
same,normalized growth,"S. cerevisiae deletion strains, locus YOR265W, strain rbl2, active compounds read low",0.971
same,normalized growth,"S. cerevisiae deletion strains, locus YOR270C, strain vph1, active compounds read low",0.841
same,normalized growth,"S. cerevisiae deletion strains, locus YOR290C, strain snf2, active compounds read low",0.914
same,normalized growth,"S. cerevisiae deletion strains, locus YOR316C, strain cot1, active compounds read low",0.997
same,normalized growth,"S. cerevisiae deletion strains, locus YPL051W, strain arl3, active compounds read low",0.953
same,normalized growth,"S. cerevisiae deletion strains, locus YPL055C, strain LGE1, active compounds read low",1.01
same,normalized growth,"S. cerevisiae deletion strains, locus YPL078C, strain atp4, active compounds read low",0.982
same,normalized growth,"S. cerevisiae deletion strains, locus YPL106C, strain sse1, active compounds read low",0.953
same,normalized growth,"S. cerevisiae deletion strains, locus YPL240C, strain hsp82, active compounds read low",0.98
same,normalized growth,"S. cerevisiae deletion strains, locus YPL241C, strain CIN2, active compounds read low",0.995
same,normalized growth,"S. cerevisiae deletion strains, locus YPL256C, strain CLN2, active compounds read low",0.993
same,normalized growth,"S. cerevisiae deletion strains, locus YPR119W, strain clb2, active compounds read low",0.986
same,normalized growth,"S. cerevisiae deletion strains, locus YPR141C, strain kar3, active compounds read low",0.978
same,normalized growth,"S. cerevisiae deletion strains, locus YPR163C, strain tif3, active compounds read low",1
same,normalized growth,"S. cerevisiae deletion strains, locus YPR167C, strain met16, active compounds read low",0.989
same,normalized growth,"S. cerevisiae deletion strains, strain wtn01, active compounds read low",0.998
same,normalized growth,"S. cerevisiae strains, strain wild type, active compounds read low",0.989
